The record followed here is PubChem BioAssay (NCATS).

Assay [1] is described as follows: Cell Viability - BJ (AID 421; calls by dose curve;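 also: potency is read from the fitted curve at half-maximal effect; cells exposed to compound for 40 hours at 37 °C before readout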). As to conditions: BJ fibroblast viability, qHTS. The procedure, abridged:
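Quantitative HTS: ATP depletion in BJ cells after 40 hr compound exposure in complete culture medium, detected with CellTiter-Glo; AC50 from standard Hill fits.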

Assay [2] can be described thus: Cellular Toxicity (caspase-3) HUV-EC-C (AID 656). As to conditions: HUV-EC-C cells, caspase-3 activation (apoptosis), vehicle = 0, 100 µM tamoxifen = 100%; series mostly up to 92.2 µM. Put shortly:
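Luminescent Caspase-Glo 3/7 readout after 16 h, 37 °C compound exposure of HUV-EC-C endothelial cells, 1000 per well, complete medium. AC50 derived by Hill fitting, with DMSO as baseline and 100 uM tamoxifen as full activation.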

The nature of assay [3]: Cellular Toxicity (caspase-3) MRC-5 (AID 659). As to conditions: MRC-5 cells, luminescence, normalized: DMSO 0%, 10 µM staurosporine 100%; series mostly up to 91.7 µM. The procedure, abridged: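 Concentration-dependent caspase 3/7 activation is measured in human normal lung fibroblasts (MRC-5) following 16-hour treatment. AC50 values come from standard Hill-equation modeling of luminescence normalized to DMSO and 10 uM staurosporine.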

Assay [4] is described as follows: Cellular Toxicity (caspase-3) Mesangial (AID 660).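 Also: combined caspase 3 and 7 activity read by Caspase-Glo luminescence; cells exposed to compound for 16 h before the caspase read.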 As to conditions: mesangial cells, normalized: DMSO 0%, 100 µM tamoxifen 100%; series mostly up to 91.7 µM. Put shortly:
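Mesangial cells, 1000/well, 5 h settle at 37 °C; compound 16 h, 37 °C; Caspase-Glo 3/7 reagent 20 min RT; luminescence. Norm.: DMSO = 0%, tamoxifen 100 uM = 100%. AC50, Hill fit.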

Assay [5] can be described thus: Cellular Toxicity (caspase-3) SK-N-SH (AID 661). As to conditions: SK-N-SH caspase-3 activation, qHTS; series mostly up to 91.7 µM. Put shortly:
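Human neuroblastoma SK-N-SH, 1500 cells/well, 5 hr pre-incubation, then compound 16 hr, 37 °C. Caspase-Glo 3/7 reagent, 1 hr RT, luminescence. Norm. to DMSO/10 uM staurosporine; Hill-fit AC50.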
On the technique in general: Quantitative high-throughput screening tests each substance at several concentrations.

The nature of assay [6]: Cellular Toxicity (caspase-3) Hek293 (AID 664).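 Also: cells exposed to compound for 16 h at 37 °C before readout.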 As to conditions: HEK293 caspase-3 activation, DMSO = 0%, 100 µM tamoxifen = 100%; at 92.2 µM (top of the series). The procedure, abridged:
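Cells plated, 5 hr at 37 °C; compounds added; 16 hr at 37 °C; Caspase-Glo 3/7 reagent, 20 min RT; luminescence read. Activation expressed relative to DMSO and 100 uM tamoxifen, AC50 by Hill model.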

A short description of assay [7]: Cellular Toxicity (caspase-3) NIH 3T3 (AID 666).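 Also: caspase signal read after 16 h compound exposure.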 Also: potency is read from the fitted curve at half-maximal effect.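 As to caspase-3 activation: 0% = DMSO basal and 100% = 100 µM tamoxifen stimulation.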 As to conditions: NIH 3T3 caspase-3 activation, apoptosis/toxicity; series mostly up to 92.2 µM. Put shortly: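 Luminescence from aminoluciferin released by caspase-3/7 cleavage of a peptide substrate served as read-out. Mouse fibroblast NIH 3T3 cells were exposed to compounds over a concentration range for 16 hours, and AC50 values came from standard Hill modelling.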

Assay [8] is described as follows: MultiTox-Fluor Cytotoxicity Assay - LYMP1-001 - Dead Cells (AID 946).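 Also: 0% = DMSO and 100% = tetraoctylammonium bromide.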 As to conditions: LYMP1-001 lymphoblastoid cells, dead-cell protease fluorescence; series mostly up to 92.2 µM. The procedure, abridged:
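In this qHTS, 15 uM tetraoctylammonium bromide defined 100% and DMSO defined basal activity. Lymphoblastoid cells (LYMP1-001, 2500 per well) received compound for 16 hr at 37 C before a fluorogenic dead-cell substrate readout at 485/520 nm.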

Assay [9] can be described thus: Cell Viability - LYMP1-002 - Assay at 16 hr (AID 948).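 Also: 0% = DMSO alone and full effect = 92 µM tetraoctylammonium bromide.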 As to conditions: LYMP1-002 lymphoblastoid cell viability; series mostly up to 92.2 µM. Put shortly: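 ATP luminescence (CellTiter-Glo) was measured after 16 hr compound exposure at 37 C of 2500 lymphoblastoid LYMP1-002 cells per well. Concentration-response curves were fitted with the Hill equation to give AC50.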

The nature of assay [10]: MultiTox-Fluor Cytotoxicity Assay - LYMP1-003 - Live Cells (AID 962).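 Also: cells exposed to compound for 16 hours at 37 °C; 0% = DMSO only and full loss = 92 µM tetraoctylammonium bromide; cytotoxic hits lower the live-cell protease signal.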 As to conditions: LYMP1-003 lymphoblastoid cells, MultiTox-Fluor live-cell protease fluorescence; series mostly up to 92.2 µM. Put shortly: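 qHTS, 1536-well; 2500 cells/well LYMP1-003; 5 hr 37 C settle; cpd 16 hr 37 C; MultiTox-Fluor reagent 60 min RT; live-cell protease fluor. 405/510; Hill-fit AC50; tetraoctylammonium bromide pos. ctrl.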

A short description of assay [11]: Cell Viability - LYMP2-003 (AID 965).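 Also: cells exposed to compounds for 24 h before reading; 0% = DMSO only and full effect = 92 µM tetraoctylammonium bromide; nearly all actives have a fitted effect of over 50% in size.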 As to conditions: LYMP2-003 lymphoblastoid cell viability; series mostly up to 92.2 µM. Put shortly:
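CellTiter-Glo luminescence quantified ATP loss after 24 h compound treatment of LYMP2-003 lymphoblastoid cells at 37 C. Titration series were fitted with the standard Hill equation to give AC50.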

Assay [12] in a line: Cell Viability - LYMP2-026 (AID 989). Also: % is scaled to controls: 0 for no effect and ±100 for the full control effect; nearly all actives have a fitted effect of over 50% in size. As to conditions: LYMP2-026 lymphoblastoid cell viability, qHTS; series mostly up to 92.2 µM. The procedure, abridged:
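Luminescent ATP signal (CellTiter-Glo, 30 min room temperature) measures viable lymphoblastoid cells after 24 hr compound treatment at 37 C. Decreased ATP reflects acute toxicity; AC50 values come from Hill-equation modeling.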

A short description of assay [13]: Cell Viability - LYMP1-002 - Assay at 40 hr (AID 994).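 Also: 0% = DMSO only and full inhibition = 92 µM tetraoctylammonium bromide; nearly all actives have a fitted effect of over 60% in size.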 As to conditions: LYMP1-002 lymphoblastoid cell viability; series mostly up to 92.2 µM. Put shortly: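 Luminescent ATP signal served as the viability readout, with decreases taken as toxicity. Cells were treated with compounds across a concentration range for 40 hours at 37 C, and AC50 values came from standard Hill modeling.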

Assay [14] can be described thus: qHTS Assay for Identification of Small Molecule Inducers of Hypoxia Response (AID 2120; active = well fitted curve in the direction sought with a large enough effect in the signal ratio, with a control signal flat, not every such curve was filed as active; the % refers to the signal ratio; also: 0% is about no effect). As to conditions: hypoxia response reporter cells, beta-lactamase ratio readout; series mostly up to 104 µM. The procedure, abridged:
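ME-180 HRE-bla cells plated in Opti-MEM/0.5% dialyzed FBS, rested 4-5 h, then dosed with compound titrations by pin tool. After 17 h at 37 degrees C, CCF4 dye loaded 2.5 h at RT; 460/530 nm ratio gave %Activity and AC50.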

Assay [15] has as its target Peroxisome proliferator-activated receptor alpha (Homo sapiens) (UniProt Q07869). In words: qHTS assay for small molecule agonists of the peroxisome proliferator-activated receptor alpha (PPARalpha) signaling pathway (AID 651778). Also: % of control where 0% means no effect. As to conditions: PathHunter PPARalpha complementation, chemiluminescence, 6 h; stronger effect = higher value. The procedure, abridged:
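Chemiluminescence from complemented enzyme reported PPARalpha activation in cells after 6 hr of compound treatment at 37 C. The detection reagent was incubated for 60 min at room temperature, and compounds were scored as agonists.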

Assay [16] in a line: qHTS assay for small molecule agonists of the antioxidant response element (ARE) signaling pathway measured by Nrf2-dependant transcriptional activity - cell viability counter screen (AID 720653; active = well fitted curve in the direction sought with a large enough effect in the repeat runs; an effect the other way counts as inactive or inconclusive; also: % is scaled to controls: 0 for no effect and ±100 for the full control effect). As to conditions: ARE-bla HepG2 viability, CellTiter-Glo ATP luminescence, 16 h; stronger effect = lower value. The procedure, abridged: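 Cytotoxicity counter screen: intracellular ATP quantified by CellTiter-Glo luminescence in the same ARE-bla HepG2 plates, after 16 h compound exposure and a 2 h beta-lactamase substrate step.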

Assay [17] is described as follows: qHTS assay for cell viability of the p53RE-bla HCT-116 cell line (AID 743292). Also: % is scaled to controls: 0 for no effect and ±100 for the full control effect; nearly all actives have a fitted effect of over 55% in size. As to conditions: p53RE-bla HCT-116 viability, ATP luminescence, 16 h; series mostly up to 95 µM. The procedure, abridged: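 ATP-based luminescent viability (CellTiter-Glo, 30 min RT) after 16 h compound treatment at 37 C of p53RE-bla HCT-116 cells, seeded at 4,000 cells/well and rested 5 h before dosing.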

Assay [18] concerns the target Cytochrome P450 3A4 (Homo sapiens) (UniProt P08684). In words: qHTS Assay for Inhibitors and Substrates of Cytochrome P450 3A4 (AID 884). Also: % is scaled to controls: 0 for no effect and ±100 for the full control effect; nearly all actives have a fitted effect of over 50% in size. As to conditions: recombinant CYP3A4, Luciferin-PPXE luminescence; series mostly up to 57.1 µM. The procedure, abridged:
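20 nM human CYP3A4 with 25 uM Luciferin-PPXE (at KM) in 200 mM KPO4, preincubated 10 min with compound; NADPH regeneration started a 60 min RT reaction. Luciferin detected by luminescence, normalized to 57 uM ketoconazole as full inhibition.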

The nature of assay [19]: qHTS assay for environmental chemicals that activate the Aryl hydrocarbon Receptor (AhR) signaling pathway (AID 651777). Also: % of control where 0% means no effect; nearly all actives have a fitted effect of over 15% in size. As to conditions: 1A2-DRE human hepatoma cells, luciferase, 24 h; activation: stronger effect = higher value. The procedure, abridged:
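Luminescence (One-Glo, 30 min, room temperature) reports AhR-driven luciferase in stably transfected human hepatoma cells bearing DRE and CYP1A2 promoter. Cells (1,200/well) were treated with compound for 24 hr at 37 C in qHTS format.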

“And” between values parts separate entries of the source, which are not always exact repeats. Equal values may be shown once. Unmarked numbers belong to inactive results. Results filed as inconclusive are left out. The source made the active and inactive calls. Unless noted, calls follow the shape of the dose curve; as a rule, active = well fitted curve in the direction sought with a large enough effect; inconclusive = small, poorly fitted or top-dose-only effect, or another doubt; inactive = no such curve, though single readings can be large; an effect the other way counts as inactive or inconclusive. Bounds are passed on as bounds.

Chain of Cytochrome P450 3A4 (Homo sapiens) (P08684 whole entry, looked up): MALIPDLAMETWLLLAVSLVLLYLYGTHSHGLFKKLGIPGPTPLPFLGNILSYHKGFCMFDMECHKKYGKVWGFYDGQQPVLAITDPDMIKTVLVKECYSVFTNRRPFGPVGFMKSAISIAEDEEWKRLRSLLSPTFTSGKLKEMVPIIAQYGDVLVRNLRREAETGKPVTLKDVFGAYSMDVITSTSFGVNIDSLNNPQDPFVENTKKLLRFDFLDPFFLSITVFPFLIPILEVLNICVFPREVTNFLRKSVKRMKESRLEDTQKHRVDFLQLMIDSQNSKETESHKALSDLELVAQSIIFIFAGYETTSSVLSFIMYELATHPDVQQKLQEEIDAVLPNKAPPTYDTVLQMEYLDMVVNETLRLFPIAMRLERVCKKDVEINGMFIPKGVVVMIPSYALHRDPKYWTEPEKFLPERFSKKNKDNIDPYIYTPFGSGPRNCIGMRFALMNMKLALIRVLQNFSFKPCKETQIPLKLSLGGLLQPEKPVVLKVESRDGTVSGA
Chain of Peroxisome proliferator-activated receptor alpha (Homo sapiens) (Q07869 whole entry, looked up): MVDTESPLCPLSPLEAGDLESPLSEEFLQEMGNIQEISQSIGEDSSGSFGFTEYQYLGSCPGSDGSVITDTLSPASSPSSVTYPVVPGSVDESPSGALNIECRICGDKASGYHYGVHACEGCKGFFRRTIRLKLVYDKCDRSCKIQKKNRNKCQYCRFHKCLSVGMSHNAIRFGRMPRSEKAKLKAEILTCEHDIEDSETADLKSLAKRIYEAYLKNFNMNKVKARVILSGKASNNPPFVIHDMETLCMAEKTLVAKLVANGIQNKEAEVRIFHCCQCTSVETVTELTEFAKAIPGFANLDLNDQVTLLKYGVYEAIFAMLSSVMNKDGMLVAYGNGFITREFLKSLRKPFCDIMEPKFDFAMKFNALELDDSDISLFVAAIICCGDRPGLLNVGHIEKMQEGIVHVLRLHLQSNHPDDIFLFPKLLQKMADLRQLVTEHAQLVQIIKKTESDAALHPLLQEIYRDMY

Take `Cc1cc(-c2ccc(N)c(C)c2)ccc1N`: in assay [1], the Potency is over 92 µM. In addition, the call in [2], in assay [3], in assay [4], in assay [8], in [9] and in [10] was inactive. In addition, the Potency result in assay [5], in assay [7], in assay [11], in assay [12], in [13] and in assay [14] was “inactive” in each case. Further, the Potency entry in [17] was “inactive”. Moreover, the caspase-3 activation in assay [6] is -2.85%. The max response in assay [15] was -2.87% and -0.886% and -6.11%; in assay [16], -1.36% and 7.56% and 13.5%.
With `CN(C)c1ccc(N(C)C)cc1`, the Potency in assay [1] is over 92 µM. In addition, the molecule was classed as inactive in [2], in [3], in assay [4], in [8], in assay [9] and in assay [10]. Further, the Potency result in assay [5], in assay [7], in assay [18], in [12], in assay [13] and in assay [14] was “inactive” each time. Moreover, the Potency entry in assay [17] was “inactive”. Moreover, in assay [6], the caspase-3 activation was -1.04%. The activation in assay [19] is 12.9%. Also, the max response was -4.1% in assay [15] and -11.4% in assay [16].
In the case of `C/C=C/C=O`, the Potency in assay [1] is over 92 µM. The call in assay [2], in assay [3], in [4], in assay [8], in assay [9] and in assay [10] was inactive. Further, the Potency entry in assay [5], in assay [7], in [18], in assay [11], in assay [12] and in assay [13] was “inactive” throughout. Further, the Potency entry in assay [14] and in [17] was “inactive” each time. For the same molecule, the caspase-3 activation in assay [6] is -1.23%. Moreover, the max response was 10% in [15] and -9.77% in assay [16].
As for `O=[N+]([O-])c1cc(Cl)c(Cl)c(Cl)c1`, the values for the Potency in assay [1] and in assay [7] were over 92 µM and 25.1 µM (active), respectively. Also, the call in assay [2], in assay [3], in assay [4], in assay [8], in assay [9] and in [10] was inactive. The Potency result in [5], in assay [18], in assay [11], in assay [12], in assay [13] and in [14] was “inactive” throughout. Also, the Potency result in assay [17] was “inactive”. The caspase-3 activation in assay [6] is 2.74%. The activation in [19] is 0.049%. Further, the max response is -4.23% in [15] and -3.56% in [16].
As to `c1ccoc1`, the Potency in assay [1] was over 92 µM. In addition, the molecule was called inactive in assay [2], in [3], in assay [4], in assay [8], in [9] and in assay [10]. For the same molecule, the Potency entry in assay [5], in [7], in assay [18], in assay [11], in [12] and in [13] was “inactive” each time. Besides, the Potency entry in [14] and in [17] was “inactive” throughout. Besides, in assay [6], the caspase-3 activation is -1.2%. The activation in [19] was -0.801%. The values for the max response in assay [15] and in [16] were 0.928% and 9.49%, respectively.
On to `O=C(Cl)c1ccccc1F`, for which the Potency in assay [1] was over 92 µM. Further, the call in [2], in assay [3], in [4], in assay [8], in assay [9] and in [10] was inactive. Besides, the Potency result in assay [5], in [7], in assay [18], in [11], in assay [12] and in assay [13] was “inactive” each time. Further, the Potency entry in [14] and in assay [17] was “inactive” throughout. Also, the caspase-3 activation in assay [6] is 1.06%. Further, in assay [19], the activation is 4.83%. Moreover, the max response was -1.25% in [15] and 6.36% in assay [16].
